From PubChem BioAssay AID2704 (Broad Institute, 2010)
Activity calls are given as the source filed them.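 How the source made its calls: active means a dose-dependent loss of polyadenylated product, with a fitted EC50, the dose giving half the full effect; inactive means no dose-dependent effect seen.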

Test: inhibitors of in vitro mRNA polyadenylation, dose response, orthogonal assay for polyadenylation inhibitor project, cell lysate, S. cerevisiae extracts, radioactive, gel readout (AID 2704)
Conditions: S. cerevisiae extract, GAL7 RNA polyadenylation

EC50, active:
N#C/C(=C/c1ccc([N+](=O)[O-])o1)c1nc2ccccc2[nH]1 1100 µM
COc1cc(/C=C2/CC/C(=C/c3ccc(O)c(OC)c3)C2=O)ccc1O 400 µM
N#CC1(C#N)C2=C(CCCC2)NC(c2ccccc2)C1(C#N)C#N (stereo unspecified) 280 µM
CCOc1cc(/C=C2\N=C(SC(C)C(N)=O)N(c3ccc(OC(F)F)cc3)C2=O)ccc1O (stereo unspecified) 410 µM
Cc1ccc2nc(/C(C#N)=C/c3ccc([N+](=O)[O-])o3)[nH]c2c1 700 µM
Cc1ccc(-c2nn3c(C)nnc3s2)cc1NC(=O)CSc1ccc(Cl)cc1 900 µM
